Compounds with a hit are over-represented: about 7.9% of the library has one in this group of screens.
LASV entry inh: qHTS for Inhibitors of binding or entry into cells for Lassa Virus; Lassa virus pseudotype entry inhibition, cell reporter; Potency, µM (top dose mostly 37.9 µM), for inactives: at the highest dose activity change, negative = inhibition, hits mostly inhibitors; 300,000 tested, 1.2% active; calls by dose curve; tested in HEK293 cells; further: potency means the concentration at half of the fitted maximal effect; nearly all actives have a fitted effect of over 50% in size
FMDV inh: High Throughput Screening for Foot and Mouth Disease Virus Antivirals; 410,000 tested, 1.2% active; AID 1159524, 2015; Potency, µM (doses to about 57.9 µM), for inactives: at the highest dose activity change, negative = inhibition, hits mostly inhibitors; FMDV antiviral cell-based qHTS; calls by dose curve; tested in HEK293T cells; further: read-out not given here; potency means the concentration at half of the fitted maximal effect; nearly all actives have a fitted effect of over 45% in size
MARV entry inh: qHTS for inhibitors of binding or entry into cells for Marburg Virus; 300,000 tested, 1.8% active; Potency, µM (highest dose often 37.8 µM), without a hit: top-dose activity change, negative = inhibition, actives largely listed as inhibitors; Marburg virus pseudotyped entry inhibition, cell reporter; calls by dose curve; tested in HEK293 cells; further: potency means the concentration at half of the fitted maximal effect
HCV inhibitor: qHTS Assay for Inhibitors of Hepatitis C Virus (HCV) | Huh7.5.1 HCVcc-Cre infection, luciferase reporter, 44 h | Potency, µM (doses to about 41.8 µM), without a hit: at the top dose activity change, negative = inhibition, actives largely listed as inhibitors | 340,000 tested, 3.4% active | AID 651820, 2012; active means well fitted inhibition curve with a large enough effect; inconclusive means small, poorly fitted or top-dose-only effect, or another doubt; inactive means no such curve, though single readings can be large or run the other way; further: potency means the concentration at half of the fitted maximal effect
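Cells seeded at 1,000/well and cultured 4 h, then compounds added followed by HCVcc-Cre virus (~0.5 moi). After 44 h further culture, luciferase substrate was added, plates held 15 min at room temperature, and luminescence read for 15 sec.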
HCMV inh: qHTS Assay for inhibitors of the human cytomegalovirus (HCMV); activity change, negative = inhibition, % at 57.5 µM; HFF cells, HCMV-luciferase reporter, 72 h; active compounds read low; 410,000 tested, 4.5% active; in the data active means activity change below about -60%; inconclusive means no clear call, values can overlap the other calls; inactive means above about -39%
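Compounds were evaluated in HFFs infected with an HCMV luciferase reporter virus (MOI 1 PFU/cell). Luciferase in lysates collected 72 h post infection served as the replication measure.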
The depositor's hits bear a star; ? = inconclusive; nt = no result given; [ ] = dose if it differs, or a comment. On the % scale 0 is the no-effect control and ±100 the full control effect.

SMILES	LASV entry inh	FMDV inh	MARV entry inh	HCV inhibitor	HCMV inh
Cc1ccc2ncnc(NCCC(=O)O)c2c1	22%	11%	-10%	12%	19
CCCCc1ccc(NC(=S)N2CCCC(C)C2)cc1 (configuration not stated)	11%	44%	?	-20%	-67*
O=c1[nH]c(N/N=C/c2ccccc2Br)nnc1-c1ccccc1	9%	6%	?	-21%	15
Cn1ccnc1C1CCCCN1C(=O)CN1Cc2ccccc2OC(c2ccccc2F)C1 (configuration not stated)	nt	-3%	nt	nt	nt
CN(C)c1ccc(Nc2nc3ccccc3n3nnnc23)cc1	-3%[46.1 µM]	?	-25%[46.1 µM]	nt	-62*
Cc1cc(NC(=O)Cn2cc([N+](=O)[O-])cn2)no1	nt	4%	nt	1%	?
CC(=NCCN1CCOCC1)C1=C(O)c2ccccc2C1=O	18%	19%	?	6%	-102*
Cc1c(C(=O)NCc2ccc3c(c2)OCO3)cnn1-c1ncc2c(n1)-c1ccccc1CC2	nt	47%	nt	nt	nt
O=C(NCc1ccc(Cl)cc1)c1cccnc1	3%	1%	7%	-11%	1
Oc1cccc(C(O)CNCc2ccc(-c3ccccc3)cc2)c1 (configuration not stated)	?	-6%	?	?	-62*
CC12CCC(C(=O)NCc3ccccc3)(OC1=O)C2(C)C (configuration not stated)	0%	10%	?	16%	2
Brc1ccc(CSc2ccc3nnc(-c4cccnc4)n3n2)cc1	?	32µM*	?	?	29
S=c1nc(C2COc3ccccc3O2)[nH][nH]1 (configuration not stated)	14%[46.1 µM]	29%	2%[46.1 µM]	9%	12
CCCOc1ccc(Cl)cc1/C=C1/C(=O)ON=C1C	-4%[46.1 µM]	?	-15%[46.1 µM]	0%	8
CN1c2ccccc2C(C)(C)[C@]12C=Cc1cc(O)ccc1O2	-16%	?	?	13µM*	?
c1csc(CNc2ccnc(-c3ccc4c(c3)OCO4)n2)c1	nt	-17%	nt	nt	nt
COc1ccc(C)cc1-n1c(=O)c2ccccc2c2ccccc2c1=O	-26%	25µM*	-1%[46.1 µM]	5%	?
O=C(NCCN1CCOCC1)c1cc2ccccc2o1	10%	14%	14%[46.1 µM]	12%	-7
CCC(C(=O)Nc1ccc(N2CCOCC2)c(S(=O)(=O)Nc2ccccc2OC)c1)c1ccccc1 (configuration not stated)	?	57%	?	?	-81*
OCCC1CN(Cc2cnc(-c3ccccc3)s2)CCN1C1CCCC1 (configuration not stated)	0%	-27%	?	?	-66*
CC(C)(C)c1ccc(OCCOc2ccc(C(C)(C)C)cc2NC=O)c(NC=O)c1	nt	?	nt	10µM*	?
COc1ccccc1OCC(=O)c1[nH]c(C)c(C(C)=O)c1C	?	20µM*	?	?	-31
CCOc1ccc(NC(=O)Cn2c(C)cc3ccccc3c2=O)cc1	0%[46.1 µM]	-13%	?	nt	10
COc1ccc(-c2csc(N3C(=O)C4C5c6ccccc6C(c6ccccc65)[C@@H]4C3=O)n2)cc1 (some centres not stated)	-6%	-16%	24%	19%	?
CSc1cccc(N2C(=O)N(Cc3ccc([N+](=O)[O-])cc3)c3ccccc3S2(=O)=O)c1	?	?	nt	nt	-33
SMILES	LASV entry inh	FMDV inh	MARV entry inh	HCV inhibitor	HCMV inh
COc1ccccc1NC(=O)Cn1nnc(-c2ccccc2NC(=O)c2ccco2)n1	?	?	-28%	?	-3
C=CC[C@@]1(C(=O)OC)C=C[C@@H](C)[C@H](c2ccccc2Br)N1C(=O)C(F)(F)F	2%[14.3 µM]	nt	-11%[14.2 µM]	nt	nt
Cc1ccc(C(=O)NC(C#N)=C(Cl)Cl)cc1	?	?	?	6.3µM*	-99*
COC(=O)c1nn(-c2ccc3c(c2)OCO3)cc1O	?	6%	-12%	-8%	62
CCCCN(C)CC(O)Cn1cc(/C=C/C(=O)c2cccs2)c2ccccc21 (configuration not stated)	?	0%	?	?	nt
COc1cc(C2c3cc4c(cc3OC(NNC(N)=O)C2C)OCO4)cc(OC)c1OC (configuration not stated)	?	-14%	?	?	-86*
COc1ccccc1N1CCN(C(=O)Cc2c(C(=O)O)c(C)cn2C)CC1	3%[46.1 µM]	-8%	nt	nt	0
COc1ccc(CN2CCN(C(=O)c3ccc(S(=O)(=O)NCc4ccco4)cc3)CC2)cc1	?	?	0.32µM*	?	-83*
COC(=O)c1ccc2c(=O)n(CCCCCC(=O)O)c(=S)[nH]c2c1	?	?	-12%	13%	-63*
CC(=O)Nc1cccc(C(=O)NCc2ccc3c(c2)CCN3C(=O)c2ccc(F)cc2)c1	7%[46.1 µM]	-18%	nt	nt	2
O=C(Nc1cc(Cl)cc(Cl)c1)c1ccc(F)c(S(=O)(=O)N2CCc3ccccc32)c1	-13%[46.1 µM]	?	nt	nt	-96*
CCOc1cc(S(=O)(=O)N(Cc2ccccc2)Cc2ccccc2)c(OCC)cc1-n1cnnn1	-53%[14.3 µM]	-9%	21µM*	nt	20
COc1ccc(C(=O)Nc2nc3ccc(S(=O)(=O)N4CCCC4)cc3s2)cc1	24%[46.1 µM]	40%	nt	nt	-5
CCOCCOC(=O)Cn1cnc2scc(-c3ccc(C)cc3)c2c1=O	nt	-13%	nt	0%	?
CCCNC(=O)C1CCN(S(=O)(=O)c2cccs2)CC1	nt	-7%	nt	22%	-27
C[C@@H](c1ccccc1)N1C(=O)[C@@H]2[C@H]3[C@H](O)[C@H](O)CC(=NOC[C@@H](O)COCc4ccco4)[C@H]3CC[C@H]2C1=O	nt	nt	1%[14.2 µM]	nt	nt
Cc1ccccc1S(=O)(=O)N1C[C@@H]2C(C(=O)C[C@@H]3C(=O)N(C)C(=O)[C@@H]32)[C@@H]1c1ccc(Cl)cc1 (some centres not stated)	nt	-24%	nt	nt	-39
CCCNC(=O)c1ccc2c(c1)N=C(C)c1c(C)ccc(C)c1S2	?	-21%	?	nt	-102*
CCc1ccc(NC(=O)c2ccc(F)c(S(=O)(=O)NCCc3ccc(OC)c(OC)c3)c2)cc1	?	?	nt	nt	-83*
COc1ccc(-c2nnc(C3CCN(S(=O)(=O)c4cccc(Cl)c4)CC3)o2)cc1	12%[46.1 µM]	-22%	-2%[46.1 µM]	nt	-94*
Cc1ccccc1OCCn1c(=S)[nH]c2c(N)ncnc21	nt	74%	nt	18%	-80*
COc1ccc([N+](=O)[O-])cc1NCc1cccnc1	?	4%	?	7.9µM*	10
CN1CCN(C(=O)C2CCN(S(=O)(=O)c3ccc4c(c3)oc(=O)n4C)CC2)CC1	5%	-26%	0%	8%	56
